# Data as given in paper PMC7862700, “An all-to-all approach to the identification of sequence-specific readers for epigenetic DNA modifications on cytosine”.
# Biological target: T1, GABPA (Homo sapiens, UniProt Q06546 1-454)
# T1 sequence: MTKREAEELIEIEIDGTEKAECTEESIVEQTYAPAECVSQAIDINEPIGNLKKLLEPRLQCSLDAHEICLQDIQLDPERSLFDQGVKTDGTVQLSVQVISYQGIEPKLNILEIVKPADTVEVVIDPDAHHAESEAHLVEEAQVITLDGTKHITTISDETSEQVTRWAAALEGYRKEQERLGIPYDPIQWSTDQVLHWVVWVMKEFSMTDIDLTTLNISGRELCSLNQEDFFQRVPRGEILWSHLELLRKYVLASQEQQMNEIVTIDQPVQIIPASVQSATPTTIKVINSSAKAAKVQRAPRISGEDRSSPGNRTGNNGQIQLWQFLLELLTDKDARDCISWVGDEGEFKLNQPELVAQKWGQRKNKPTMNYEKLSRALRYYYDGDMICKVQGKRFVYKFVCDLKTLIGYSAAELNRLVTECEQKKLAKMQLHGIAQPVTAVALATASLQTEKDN
# Experiment: DAPPL (digital affinity profiling via proximity ligation, sequencing); 10 mM Tris-HCl pH 7.5, 50 mM NaCl, 1 mM DTT, 4% glycerol, room temperature, 30 min; GST-TFs on glutathione beads, 16-mer random dsDNA library, 0.1% formaldehyde crosslink after washing; high values mean tight binding
# Settings: protein: recombinant; tags: N-terminal GST; dsDNA, one strand shown
# Procedure, shortened: (§1)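 The binding signal reported is, for every hexamer, its read frequency for a factor over its read frequency for the tag-only sample. Reads came from pools of yeast-expressed, GST-fused human transcription factors on glutathione beads, barcoded with DNA and mixed with that sample, which were incubated with 200 nmole of a random double-stranded 16-mer DNA library in Tris/NaCl/DTT/glycerol buffer at room temperature for 30 min. After washing, the pools were crosslinked with 0.1% formaldehyde, proximity-ligated with BsaI/T4 ligase for 1 h at 37 °C, PCR-amplified and sequenced on an Illumina NextSeq500.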
row,Sequence,binding signal
1,TTAAAC,"1.2 fold enrichment (6-mer frequency, TF over GST control)"
2,TATTAA,"1.16 fold enrichment (6-mer frequency, TF over GST control)"
3,TGCTAT,"1.47 fold enrichment (6-mer frequency, TF over GST control)"
4,AAATGT,"1.25 fold enrichment (6-mer frequency, TF over GST control)"
5,CTTCTG,"1.26 fold enrichment (6-mer frequency, TF over GST control)"
6,ATGCGA,"1.24 fold enrichment (6-mer frequency, TF over GST control)"
7,GCGCTT,"1.32 fold enrichment (6-mer frequency, TF over GST control)"
8,TTTGTA,"1.48 fold enrichment (6-mer frequency, TF over GST control)"
9,CTACCA,"1.42 fold enrichment (6-mer frequency, TF over GST control)"
10,CCGTCT,"1.43 fold enrichment (6-mer frequency, TF over GST control)"
11,TAACAT,"1.3 fold enrichment (6-mer frequency, TF over GST control)"
12,ATGAGC,"1.33 fold enrichment (6-mer frequency, TF over GST control)"
13,CAACTT,"1.53 fold enrichment (6-mer frequency, TF over GST control)"
14,CTTTAT,"1.18 fold enrichment (6-mer frequency, TF over GST control)"
15,TATGGC,"1.26 fold enrichment (6-mer frequency, TF over GST control)"
16,ACAGCT,"1.19 fold enrichment (6-mer frequency, TF over GST control)"
17,TAGTTT,"1.25 fold enrichment (6-mer frequency, TF over GST control)"
18,TTATGG,"1.39 fold enrichment (6-mer frequency, TF over GST control)"
19,CTTCGT,"1.38 fold enrichment (6-mer frequency, TF over GST control)"
20,TTAACT,"1.15 fold enrichment (6-mer frequency, TF over GST control)"

# Biological target: T2, ERG (Homo sapiens, UniProt P11308 1-479)
# T2 sequence: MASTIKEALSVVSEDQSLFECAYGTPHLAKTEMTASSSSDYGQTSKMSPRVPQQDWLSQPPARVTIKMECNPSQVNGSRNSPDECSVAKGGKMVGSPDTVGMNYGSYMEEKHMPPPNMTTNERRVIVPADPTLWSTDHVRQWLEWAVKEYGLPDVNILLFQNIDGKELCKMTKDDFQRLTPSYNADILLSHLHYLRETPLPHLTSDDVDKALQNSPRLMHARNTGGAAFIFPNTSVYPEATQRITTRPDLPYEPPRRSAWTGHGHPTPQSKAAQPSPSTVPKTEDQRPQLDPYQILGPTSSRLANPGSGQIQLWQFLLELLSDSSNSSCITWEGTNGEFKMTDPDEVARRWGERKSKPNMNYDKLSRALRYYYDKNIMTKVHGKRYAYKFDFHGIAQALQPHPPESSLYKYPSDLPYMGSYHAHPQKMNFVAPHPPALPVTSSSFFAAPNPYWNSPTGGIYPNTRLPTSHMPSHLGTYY
# Experiment: as above
# Settings: protein: recombinant; tags: N-terminal GST; dsDNA, one strand shown
# Procedure, shortened: as §1
row,Sequence,binding signal
1,AACTGG,"1.31 fold enrichment (6-mer frequency, TF over GST control)"
2,AATATG,"1.15 fold enrichment (6-mer frequency, TF over GST control)"
3,AATGGC,"1.43 fold enrichment (6-mer frequency, TF over GST control)"
4,CTTGAT,"1.34 fold enrichment (6-mer frequency, TF over GST control)"
5,TCTTGA,"1.24 fold enrichment (6-mer frequency, TF over GST control)"
6,AAGCAT,"1.13 fold enrichment (6-mer frequency, TF over GST control)"
7,CTACGC,"1.47 fold enrichment (6-mer frequency, TF over GST control)"
8,AAAACG,"1.21 fold enrichment (6-mer frequency, TF over GST control)"
9,ATTGTA,"1.19 fold enrichment (6-mer frequency, TF over GST control)"
10,TCCTCA,"1.51 fold enrichment (6-mer frequency, TF over GST control)"
11,TTTTAT,"1.3 fold enrichment (6-mer frequency, TF over GST control)"
12,CTTGGT,"1.42 fold enrichment (6-mer frequency, TF over GST control)"
13,TATATC,"1.48 fold enrichment (6-mer frequency, TF over GST control)"
14,ATAAAA,"1.09 fold enrichment (6-mer frequency, TF over GST control)"
15,TCCAAC,"1.16 fold enrichment (6-mer frequency, TF over GST control)"
16,CAAAAC,"1.23 fold enrichment (6-mer frequency, TF over GST control)"
17,CGATCT,"1.28 fold enrichment (6-mer frequency, TF over GST control)"
18,TTATTT,"1.44 fold enrichment (6-mer frequency, TF over GST control)"
19,ATGTTC,"1.21 fold enrichment (6-mer frequency, TF over GST control)"
20,TTCCCA,"1.3 fold enrichment (6-mer frequency, TF over GST control)"

row,Sequence,binding signal
1,TTAAAC,"1.25 fold enrichment (6-mer frequency, TF over GST control)"
2,TATTAA,"1.12 fold enrichment (6-mer frequency, TF over GST control)"
3,TGCTAT,"1.41 fold enrichment (6-mer frequency, TF over GST control)"
4,AAATGT,"1.31 fold enrichment (6-mer frequency, TF over GST control)"
5,CTTCTG,"1.3 fold enrichment (6-mer frequency, TF over GST control)"
6,ATGCGA,"1.21 fold enrichment (6-mer frequency, TF over GST control)"
7,GCGCTT,"1.24 fold enrichment (6-mer frequency, TF over GST control)"
8,TTTGTA,"1.53 fold enrichment (6-mer frequency, TF over GST control)"
9,CTACCA,"1.29 fold enrichment (6-mer frequency, TF over GST control)"
10,CCGTCT,"1.28 fold enrichment (6-mer frequency, TF over GST control)"
11,TAACAT,"1.36 fold enrichment (6-mer frequency, TF over GST control)"
12,ATGAGC,"1.2 fold enrichment (6-mer frequency, TF over GST control)"
13,CAACTT,"1.68 fold enrichment (6-mer frequency, TF over GST control)"
14,CTTTAT,"1.16 fold enrichment (6-mer frequency, TF over GST control)"
15,TATGGC,"1.27 fold enrichment (6-mer frequency, TF over GST control)"
16,ACAGCT,"1.17 fold enrichment (6-mer frequency, TF over GST control)"
17,TAGTTT,"1.14 fold enrichment (6-mer frequency, TF over GST control)"
18,TTATGG,"1.3 fold enrichment (6-mer frequency, TF over GST control)"
19,CTTCGT,"1.3 fold enrichment (6-mer frequency, TF over GST control)"
20,TTAACT,"1.17 fold enrichment (6-mer frequency, TF over GST control)"

# Biological target: ELF1 (Homo sapiens, UniProt P32519 1-619)
# Experiment: as above
# Settings: protein: recombinant; tags: N-terminal GST; dsDNA, one strand shown
# Procedure, shortened: as §1
# Sequence of ELF1 (P32519 whole entry): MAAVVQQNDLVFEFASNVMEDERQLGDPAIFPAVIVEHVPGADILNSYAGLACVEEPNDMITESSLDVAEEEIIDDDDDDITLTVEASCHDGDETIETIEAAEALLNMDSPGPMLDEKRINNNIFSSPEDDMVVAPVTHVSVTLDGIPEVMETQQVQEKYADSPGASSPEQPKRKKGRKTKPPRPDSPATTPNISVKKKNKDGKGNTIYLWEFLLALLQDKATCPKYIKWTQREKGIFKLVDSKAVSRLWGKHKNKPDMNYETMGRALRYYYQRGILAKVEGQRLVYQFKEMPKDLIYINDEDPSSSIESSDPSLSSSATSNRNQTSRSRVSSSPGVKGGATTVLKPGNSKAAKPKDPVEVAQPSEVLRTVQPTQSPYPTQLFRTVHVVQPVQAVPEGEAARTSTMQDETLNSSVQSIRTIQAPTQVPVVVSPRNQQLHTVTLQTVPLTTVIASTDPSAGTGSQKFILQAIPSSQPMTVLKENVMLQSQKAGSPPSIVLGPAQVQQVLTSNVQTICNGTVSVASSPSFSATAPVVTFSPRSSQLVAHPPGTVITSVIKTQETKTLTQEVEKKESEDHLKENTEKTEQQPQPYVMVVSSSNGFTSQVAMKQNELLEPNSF
row,Sequence,binding signal
1,AACTGG,"1.27 fold enrichment (6-mer frequency, TF over GST control)"
2,AATATG,"1.17 fold enrichment (6-mer frequency, TF over GST control)"
3,AATGGC,"1.39 fold enrichment (6-mer frequency, TF over GST control)"
4,CTTGAT,"1.42 fold enrichment (6-mer frequency, TF over GST control)"
5,TCTTGA,"1.3 fold enrichment (6-mer frequency, TF over GST control)"
6,AAGCAT,"1.09 fold enrichment (6-mer frequency, TF over GST control)"
7,CTACGC,"1.55 fold enrichment (6-mer frequency, TF over GST control)"
8,AAAACG,"1.16 fold enrichment (6-mer frequency, TF over GST control)"
9,ATTGTA,"1.24 fold enrichment (6-mer frequency, TF over GST control)"
10,TCCTCA,"1.49 fold enrichment (6-mer frequency, TF over GST control)"
11,TTTTAT,"1.17 fold enrichment (6-mer frequency, TF over GST control)"
12,CTTGGT,"1.46 fold enrichment (6-mer frequency, TF over GST control)"
13,TATATC,"1.58 fold enrichment (6-mer frequency, TF over GST control)"
14,ATAAAA,"1.12 fold enrichment (6-mer frequency, TF over GST control)"
15,TCCAAC,"1.25 fold enrichment (6-mer frequency, TF over GST control)"
16,CAAAAC,"1.28 fold enrichment (6-mer frequency, TF over GST control)"
17,CGATCT,"1.3 fold enrichment (6-mer frequency, TF over GST control)"
18,TTATTT,"1.3 fold enrichment (6-mer frequency, TF over GST control)"
19,ATGTTC,"1.21 fold enrichment (6-mer frequency, TF over GST control)"
20,TTCCCA,"1.3 fold enrichment (6-mer frequency, TF over GST control)"

row,Sequence,binding signal
1,TTAAAC,"1.23 fold enrichment (6-mer frequency, TF over GST control)"
2,TATTAA,"1.22 fold enrichment (6-mer frequency, TF over GST control)"
3,TGCTAT,"1.46 fold enrichment (6-mer frequency, TF over GST control)"
4,AAATGT,"1.38 fold enrichment (6-mer frequency, TF over GST control)"
5,CTTCTG,"1.34 fold enrichment (6-mer frequency, TF over GST control)"
6,ATGCGA,"1.26 fold enrichment (6-mer frequency, TF over GST control)"
7,GCGCTT,"1.31 fold enrichment (6-mer frequency, TF over GST control)"
8,TTTGTA,"1.56 fold enrichment (6-mer frequency, TF over GST control)"
9,CTACCA,"1.39 fold enrichment (6-mer frequency, TF over GST control)"
10,CCGTCT,"1.46 fold enrichment (6-mer frequency, TF over GST control)"
11,TAACAT,"1.35 fold enrichment (6-mer frequency, TF over GST control)"
12,ATGAGC,"1.24 fold enrichment (6-mer frequency, TF over GST control)"
13,CAACTT,"1.55 fold enrichment (6-mer frequency, TF over GST control)"
14,CTTTAT,"1.17 fold enrichment (6-mer frequency, TF over GST control)"
15,TATGGC,"1.24 fold enrichment (6-mer frequency, TF over GST control)"
16,ACAGCT,"1.16 fold enrichment (6-mer frequency, TF over GST control)"
17,TAGTTT,"1.22 fold enrichment (6-mer frequency, TF over GST control)"
18,TTATGG,"1.3 fold enrichment (6-mer frequency, TF over GST control)"
19,CTTCGT,"1.3 fold enrichment (6-mer frequency, TF over GST control)"
20,TTAACT,"1.27 fold enrichment (6-mer frequency, TF over GST control)"
